Test results published in ChEMBL document CHEMBL4513146, “CO-ADD screening of Karazin Kharkiv National University (Ukraine) compounds”.
Measured potencies and affinities stand elsewhere.

How the values were obtained:
Staphylococcus aureus = conditions: Concentration 32 ug.mL-1;; ASSAY_TEST Inhibition of Bacterial Growth; detection method Absorption (OD600); MEDIA CAMHB; plate type 384well; NBS; CORNING #3640; time 18 hr
Escherichia coli = conditions: Concentration 32 ug.mL-1;; ASSAY_TEST Inhibition of Bacterial Growth; detection method Absorption (OD600); MEDIA CAMHB; plate type 384well; NBS; CORNING #3640; time 18 hr

Row | SMILES | Inhibition (Staphylococcus aureus) [%] | Inhibition (Escherichia coli) [%]
1 | O=C(Cn1nc2c(N3CCSCC3)nc3ccccc3n2c1=O)NCc1ccccc1 | 1.1 | -1.64
2 | CCOc1ccc(C(=O)CSc2nnc3c(=O)n(-c4cccc(OC)c4)ccn23)cc1 | 5.74 | -13.86
3 | COC(=O)c1cccc(NC(=O)Cn2nc3c(N4CCCCCC4)nccn3c2=O)c1 | -4.81 | -10.52
4 | CSc1cccc(NC(=O)Cn2nc3c4c5c(sc4ncn3c2=O)CCCC5)c1 | -8.02 | -9.58
5 | COc1cccc(CNC(=O)CSc2nnc3c(=O)n(-c4ccc(C)c(C)c4)ccn23)c1OC | 3.35 | -0.9
6 | Cc1ccc(Sc2nccn3c(=O)n(CC(=O)Nc4cc(Cl)ccc4C)nc23)c(C)c1 | -0.43 | -11.77
7 | COC(=O)c1ccc(NC(=O)Cn2nc3c(Oc4cccc(OC)c4)nccn3c2=O)cc1 | 10.83 | -2.01
8 | COc1ccc(NC(=O)Cn2nc3ccc(-c4ccc(Cl)cc4)nn3c2=O)cc1 | 8.85 | -4.11
9 | COc1cccc(CNC(=O)CSc2nnc3c4cc(-c5cc(C)ccc5C)nn4ccn23)c1OC | 5.75 | -5.6
10 | O=c1c2sccc2n2c(=O)n(Cc3ccc(F)cc3)nc2n1CCc1ccccc1 | 10.13 | 2.04
11 | O=S(=O)(c1ccc2nncn2c1)N(Cc1ccccc1F)c1cccc(F)c1 | -5.69 | -18.72
12 | COc1cc(NC(=O)Cn2nc3c(N4CCCC4)nccn3c2=O)cc(OC)c1 | 5.55 | -2.57
13 | CCc1ccc(Cn2c(=O)c3sccc3n3c(SCc4cccc(C(F)(F)F)c4)nnc23)cc1 | 5.26 | -0.8
14 | COc1cccc(Oc2nccn3c(=O)n(CC(=O)Nc4ccc(C(C)C)cc4)nc23)c1 | -2.58 | -7.16
15 | CC(C)c1ccc(N(Cc2ccccc2)S(=O)(=O)c2cccn3cnnc23)cc1 | 5.98 | -8.68
16 | Cc1ccccc1Nc1cc(C)n2c(=O)n(CCc3ccccc3)nc2n1 | -11.65 | -1.35
17 | CCCCN(CC)c1ccc2nnc(CCc3nc(-c4ccc5c(c4)OCO5)no3)n2n1 | -15.7 | 1.35
